Source: PubChem BioAssay (The Scripps Research Institute Molecular Screening Center)
In the library only some 4.1% were active in any assay of this set; here they are far more common.
hcDAF-12 act = H. contortus DAF-12 activation, primary screen | activation, % at 6.8 µM | HEK293 hcDAF-12 lit1-tk-luc reporter, luminescence; 0% DMSO, 100% Δ7-dafachronic acid | hit rate 1.4% among 370,000;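 active = activation above the mean of all tested compounds plus 3 SD, cut at about 5.5% in these data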;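 note: 100% = response to 3 µM Δ7-dafachronic acid high control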
DAX1 inh-1 = NR0B1 (DAX1) inhibition. P51843. HEK293 Gal4-DAX1 luciferase reporter, luminescence. inhibition, % at 6.75 µM. hit rate 0.99% among 340,000. AID 504766;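 active = inhibition above the mean over all tested compounds plus 3 SD, cut at about 4.2% in these data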;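 note: 0% = DAX1-transfected cells with DMSO and 100% = empty-vector control cells with DMSO; inhibition shows as a rise in luminescence from relieved DAX1 repression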
Target sequence (P51843 207-470 limits assumed): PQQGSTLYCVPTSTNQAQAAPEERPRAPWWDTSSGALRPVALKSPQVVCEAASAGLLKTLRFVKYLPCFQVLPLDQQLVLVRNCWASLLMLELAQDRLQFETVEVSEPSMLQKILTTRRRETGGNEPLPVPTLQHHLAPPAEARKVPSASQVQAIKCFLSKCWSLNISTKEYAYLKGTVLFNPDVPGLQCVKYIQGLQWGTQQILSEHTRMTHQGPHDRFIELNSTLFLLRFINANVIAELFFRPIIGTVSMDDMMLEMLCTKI
DAX1 inh-2 = DAX1 (NR0B1) inhibition, primary screen; HEK293T StAR-luciferase reporter, SF-1/DAX-1 repression relief; inhibition, % at 6.8 µM; hit rate 1.1% among 370,000; AID 652010;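 active = inhibition above the mean over all tested compounds plus 3 SD, cut at about 3.6% in these data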;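 note: 0% = DAX-1 cells with DMSO and 100% = cells lacking DAX-1 with DMSO; higher inhibition means more luminescence from relief of DAX-1 repression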
ssDAF-12 act = activates DAF-12 receptor from parasite S. stercoralis; hit rate 1% among 370,000; HEK293 ssDAF-12/GRIP1 lit1-tk-luc reporter, luminescence; % of 3 µM dafachronic acid response; activation, % at 6.8 µM;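 active = activation above the mean over all tested compounds plus 3 SD, cut at about 0.9% in these data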;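 note: 0% = DMSO-only wells and 100% = 3 µM delta7-dafachronic acid wells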
hgDAF12 agonist = agonists of H. glycines DAF-12 nuclear receptor. HEK293 GAL4-hgDAF12 UAS-luciferase reporter, agonist luminescence; normalized to butyrate control. activation, % at 6.8 µM. hit rate 1.8% among 370,000;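 active = activation above a cutoff set at the mean of all screened compounds plus 3 SD, cut at about 10% in these data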;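 note: 0% = DMSO wells and 100% = sodium butyrate wells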
Active calls of the source: *.

What do the screens show for `O=C(OCc1cn(Cc2cccc(C(F)(F)F)c2)nn1)N1CCOCC1`?
hcDAF-12 act: -3; DAX1 inh-2: 0; ssDAF-12 act: 0; hgDAF12 agonist: -1

Results for Nc1[nH]c(C(=O)c2ccc(Br)cc2)c(-c2ccc(Br)cc2)c1C(=O)NCCc1c[nH]c2ccccc12 ?
hcDAF-12 act: 1; DAX1 inh-2: 0; ssDAF-12 act: 0; hgDAF12 agonist: 2

How did COc1ccc(C(=O)CSc2nnc(-c3cccs3)o2)cc1OC do in these assays?
hcDAF-12 act: 0; DAX1 inh-2: 0; ssDAF-12 act: -2; hgDAF12 agonist: -1

Results for Cc1ccc(S(=O)(=O)N(C)c2ccc(C(=O)NCC(c3ccccc3)N3CCCC3)cc2)cc1 (centres undefined) ?
hcDAF-12 act: -1; DAX1 inh-1: 3; DAX1 inh-2: 4.0*; ssDAF-12 act: -1; hgDAF12 agonist: 0

Results for Cc1ccc(Cl)cc1N(CC(=O)Nc1cccc(N(C)S(C)(=O)=O)c1)S(C)(=O)=O ?
hcDAF-12 act: 4; DAX1 inh-1: 0; DAX1 inh-2: -1; ssDAF-12 act: 1.1*; hgDAF12 agonist: 2

How did CCOC(=O)NC(=O)CSc1nc(C)cc(C)c1C#N do in these assays?
hcDAF-12 act: 3; DAX1 inh-1: -1; DAX1 inh-2: 3; ssDAF-12 act: -1; hgDAF12 agonist: 13*

What do the screens show for `COc1cc(Cl)ccc1OCc1cc(C(=O)N(C)C2CCOC2)no1` (centres undefined)?
hcDAF-12 act: 3; DAX1 inh-1: 1; DAX1 inh-2: 1; ssDAF-12 act: -1; hgDAF12 agonist: 6

How did Cc1ccc(-n2c(SCC(=O)Nc3cccc4ccccc34)nnc2-c2cnccn2)cc1 do in these assays?
hcDAF-12 act: -1; DAX1 inh-2: 0; ssDAF-12 act: -2; hgDAF12 agonist: 3

What do the screens show for `C(=NN1CCCCCC1)c1ccccc1`?
hcDAF-12 act: 1; DAX1 inh-1: 0; DAX1 inh-2: 2; ssDAF-12 act: -1; hgDAF12 agonist: 3

How did COc1cc(NC(=O)c2ccccc2)c(OC)cc1NC(=O)CSc1[nH]c(=O)cc(C)c1C#N do in these assays?
hcDAF-12 act: -1; DAX1 inh-1: 4.4*; DAX1 inh-2: 0; ssDAF-12 act: -1; hgDAF12 agonist: 0

What do the screens show for `Cc1ccc(SCCC(=O)N2CCC(C(N)=O)CC2)cc1`?
hcDAF-12 act: 1; DAX1 inh-1: 1; DAX1 inh-2: 0; ssDAF-12 act: -1; hgDAF12 agonist: -1

Results for O=C(NNC1CCN(Cc2ccccc2)CC1)c1ccccc1 ?
hcDAF-12 act: -1; DAX1 inh-1: 0; DAX1 inh-2: 3; ssDAF-12 act: 0; hgDAF12 agonist: 11*

What do the screens show for `CN(C)C(=O)c1cccc(-c2cnc3c(NC=O)cc(-c4ccccc4Cl)cn23)c1`?
hcDAF-12 act: -2; DAX1 inh-2: 3; ssDAF-12 act: -1; hgDAF12 agonist: 12*

Results for COCCN1C(=O)[C@H]2C[C@@]13O[C@H](c1ccc(C(F)(F)F)cc1)N=C3C[C@H](c1ccccc1)[C@H]2C ?
hcDAF-12 act: -1; DAX1 inh-2: 0; ssDAF-12 act: -1; hgDAF12 agonist: 0

Results for Cc1oc2cc3oc(=O)c(CCC(=O)NCCCN4CCCC4=O)c(C)c3cc2c1C ?
hcDAF-12 act: -2; DAX1 inh-1: -1; DAX1 inh-2: 1; ssDAF-12 act: -2; hgDAF12 agonist: -2

Results for Cc1ccc2nc(SCC(=O)Nc3cc([N+](=O)[O-])ccc3F)[nH]c2c1 ?
hcDAF-12 act: 6.1*; DAX1 inh-1: 2; DAX1 inh-2: 0; ssDAF-12 act: -1; hgDAF12 agonist: 1

How did O=C(Nc1nc2cc3c(cc2s1)OCO3)c1ccc(N2C(=O)CCC2=O)cc1 do in these assays?
hcDAF-12 act: 0; DAX1 inh-1: 1; DAX1 inh-2: 0; ssDAF-12 act: 1.4*; hgDAF12 agonist: 1

Results for O=C(N/N=C/c1cccnc1)c1cc(-c2ccc(Cl)cc2)nc2ccccc12 ?
hcDAF-12 act: 1; DAX1 inh-1: 5.6*; DAX1 inh-2: 0; ssDAF-12 act: -1; hgDAF12 agonist: 3

How did CCN(CC)c1ccc(/C=N/NC(=O)OC(C)(C)C)cc1 do in these assays?
hcDAF-12 act: 3; DAX1 inh-1: 4.9*; DAX1 inh-2: 2; ssDAF-12 act: 1; hgDAF12 agonist: 5

What do the screens show for `O=C1NC(c2ccccc2Cl)Nc2ccccc21` (centres undefined)?
hcDAF-12 act: -1; DAX1 inh-1: 0; DAX1 inh-2: 1; ssDAF-12 act: -1; hgDAF12 agonist: 1

What do the screens show for `COc1ccc(N2CCN(c3cnc4ccccc4n3)CC2)cc1`?
hcDAF-12 act: 0; DAX1 inh-1: 0; DAX1 inh-2: 1; ssDAF-12 act: 0; hgDAF12 agonist: 11*

What do the screens show for `CNc1cncc(-c2cccc(OC)c2F)n1`?
hcDAF-12 act: 3; DAX1 inh-2: 4.2*; ssDAF-12 act: 1; hgDAF12 agonist: 9

Results for COC(=O)c1sc(NC(=S)NC(=O)c2cccc(Br)c2)nc1C ?
hcDAF-12 act: 4; DAX1 inh-1: 4.6*; DAX1 inh-2: 0; ssDAF-12 act: 0; hgDAF12 agonist: 4

What do the screens show for `CC(=O)c1ccc(OCC(=O)N(CCC2=CCCCC2)c2c(N)n(Cc3ccccc3)c(=O)[nH]c2=O)cc1`?
hcDAF-12 act: -2; DAX1 inh-1: 1; DAX1 inh-2: 0; ssDAF-12 act: -1; hgDAF12 agonist: 4

Results for CC(=O)c1c(C)[nH]c(C(=O)OCC(=O)Nc2ccc(C)cc2[N+](=O)[O-])c1C ?
hcDAF-12 act: -4; DAX1 inh-1: 0; DAX1 inh-2: -2; ssDAF-12 act: -2; hgDAF12 agonist: -6

How did COc1cccc(-n2c([S-])c(C(=O)Nc3ccc(S(=O)(=O)N4CCOCC4)cc3)[n+]3cc(C(N)=O)ccc23)c1 do in these assays?
hcDAF-12 act: 1; DAX1 inh-1: 4.2*; DAX1 inh-2: 1; ssDAF-12 act: 0; hgDAF12 agonist: 10

How did COc1ccc(OCCOc2ccccc2[N+](=O)[O-])cc1 do in these assays?
hcDAF-12 act: 1; DAX1 inh-1: 1; DAX1 inh-2: 2; ssDAF-12 act: 1.2*; hgDAF12 agonist: 8

How did Cc1ccc2nc(NC(=O)c3ccc(N4C(=O)CCC4=O)cc3)sc2c1 do in these assays?
hcDAF-12 act: 5.9*; DAX1 inh-1: 1; DAX1 inh-2: 1; ssDAF-12 act: 0; hgDAF12 agonist: 5

Results for CCCn1c(=O)c2c(nc(Br)n2CCC)n(C)c1=O ?
hcDAF-12 act: 0; DAX1 inh-1: -1; DAX1 inh-2: 0; ssDAF-12 act: -1; hgDAF12 agonist: -2

What do the screens show for `O=C1C(=O)N(c2ccccc2)C(c2ccccc2[N+](=O)[O-])/C1=C(\O)c1ccccc1` (centres undefined)?
hcDAF-12 act: 5; DAX1 inh-1: 0; DAX1 inh-2: -1; ssDAF-12 act: 1.6*; hgDAF12 agonist: 4

How did O=C(Nc1nc2cc3c(cc2s1)OCCO3)c1ccco1 do in these assays?
hcDAF-12 act: -5; DAX1 inh-1: -5; DAX1 inh-2: -8; ssDAF-12 act: -2; hgDAF12 agonist: -12

Results for Cc1cnc(C(=O)Nc2ccc(C(C)C)cc2)cn1 ?
hcDAF-12 act: 2; DAX1 inh-1: 1; DAX1 inh-2: 2; ssDAF-12 act: -1; hgDAF12 agonist: 12*
